# Rows were chosen to be rich in hits. Some 6.1% of all compounds tested hit in one or more screens of this group.
# DRD3 antagonist: blocks the human D3 dopamine receptor. P35462. max response, negative = inhibition, %. 360,000 tested, 2.5% active. D3R cells, DiscoveRx beta-arrestin luminescence, antagonist mode; stronger effect = lower value; in the data active = max response below about -50%; inconclusive = no clear call, values can overlap the other calls; also: % is scaled to controls: 0 for no effect and ±100 for the full control effect
#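 Cells plated overnight at 1500 cells/well, then exposed to library compounds with dopamine controls for 90 minutes at 37 degrees C. DiscoveRx reagent added for 30–60 minutes at room temperature; luminescence read, quantitative HTS format.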
# D1 ag: agonists of human D1 dopamine receptor; 360,000 tested, 1% active; activation, % at 2 µM; P21728; HEK293 T-REx D1 cells, calcium flux, agonist mode; in the data active = activation above about 30%; also: 0% is about no effect
# Target sequence (P21728 whole entry, looked up): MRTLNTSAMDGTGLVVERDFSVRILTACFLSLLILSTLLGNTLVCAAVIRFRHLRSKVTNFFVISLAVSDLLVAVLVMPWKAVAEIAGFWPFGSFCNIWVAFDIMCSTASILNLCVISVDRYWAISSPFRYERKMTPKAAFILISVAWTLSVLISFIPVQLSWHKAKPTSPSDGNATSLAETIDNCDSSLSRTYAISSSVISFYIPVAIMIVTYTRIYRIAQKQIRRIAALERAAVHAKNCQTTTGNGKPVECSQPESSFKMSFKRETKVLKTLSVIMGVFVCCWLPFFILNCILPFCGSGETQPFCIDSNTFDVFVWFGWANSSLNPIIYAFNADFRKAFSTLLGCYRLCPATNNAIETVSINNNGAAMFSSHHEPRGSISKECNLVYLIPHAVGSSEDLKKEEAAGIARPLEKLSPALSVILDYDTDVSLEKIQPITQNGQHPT
#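 Agonism was scored from calcium flux recorded over 180 s (1 read/s) after pintool compound addition, following a 10-cycle baseline. Cells were inducible force-coupled HEK293 TREx D1, plated overnight at 30 C and loaded with no-wash calcium dye.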
# D1 antagonist: antagonists of human D1 dopamine receptor; P21728; activity change, negative = inhibition, % at 10 µM; HEK293 TREx D1 cells, calcium flux, dopamine EC80; stronger effect = lower value; AID 504652; 360,000 tested, 3.2% active; in the data active = activity change below about -30%; also: % is scaled to controls: 0 for no effect and ±100 for the full control effect
#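 Compound effects on dopamine-evoked calcium signalling were measured in tetracycline-induced HEK293 Trex D1 cells. Dopamine at EC80 followed a 180 s compound pre-read, and fluorescence was tracked kinetically for 180 s more.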
# D3 ag: agonists of human D3 dopamine receptor | D3R DiscoveRx beta-arrestin cells, luminescence, 90 min | 410,000 tested, 0.58% active | AID 652048 | max activation, % | P35462; in the data active = max activation above about 30%; also: 0% is about no effect
#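 Agonist mode: compounds and dopamine controls were applied to plated cells for 90 min at 37 degrees C after an overnight attachment at 1500 cells/well. Luminescent read-out followed 30 - 60 minutes at room temperature with DiscoveRx detection reagent.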
# D1 potentiator: human D1 dopamine receptor positive modulation; P21728; HEK293 TREx D1 cells, calcium flux, dopamine EC20 potentiation; potentiation, % at 10 µM; 360,000 tested, 0.036% active; in the data active = potentiation above about 30%; also: 0% is about no effect
# An asterisk follows results filed as active; u = inconclusive; x = no result shown.
SMILES,DRD3 antagonist,D1 ag,D1 antagonist,D3 ag,D1 potentiator
NCC/C=C1/c2ccccc2CSc2ccccc21,u,21,-5,-1,-5
O=S(=O)(NCc1ccc(Cl)cc1)c1cnc[nH]1,-12,6,-6,-2,-2
On1ccccc1=S,-140*,1,1,-47,-3
CCOC(=O)C1=C(O)c2ccccc2C(=O)/C1=C\c1ccc(CC)cc1,-70*,12,-7,-39,-6
N#CCCN(C(=O)COC(=O)c1ccc(S(=O)(=O)N2CCCC2)cc1)c1cccc(Cl)c1,7,31*,-6,1,-2
CCc1ccc(C(=O)c2cn(Cc3ccccc3)c3cc(OC)c(OC)cc3c2=O)cc1,x,4,0,-5,0
O=C(CSCc1ccc(F)cc1)N1CCN(c2ccc(Cl)cc2)CC1,x,1,-15,80*,-2
Cc1nn(Cc2ccc(C(=O)NN)cc2)c(C)c1Cl,-1,2,-44*,-8,4
CC(=O)Nc1ccc(C(=O)OCC(=O)c2ccc(S(=O)(=O)N3CCCCC3)cc2)cc1,-7,5,1,-11,1
COc1ccc(S(=O)(=O)Nc2cccc(-c3ccc(N4CCOCC4)nn3)c2)cc1F,x,-1,-37*,3,2
COC(=O)CSc1nc2sc3c(c2c(=O)n1-c1ccc(C)cc1)CC(C(C)C)OC3 (stereo unspecified),x,0,-6,-4,-1
CCc1nn2c(=O)cc(COC(=O)c3cccc(NC(=O)c4ccccc4C)c3)nc2s1,x,-2,-4,3,0
COc1ccc(Cn2nnnc2C(c2ccccc2)N2CCN(C3CCCC3)CC2)cc1 (stereo unspecified),-27,30,-6,-10,-3
Cn1nnc(NC(=S)NC(=O)c2ccco2)n1,-72*,4,1,-17,4
O=S1(=O)c2ccccc2OC(COCc2ccccc2)CN1Cc1ccccc1 (stereo unspecified),6,x,x,-11,x
COc1cc2c(=O)n(Cc3ccccc3Cl)c(=O)n(CC(=O)Nc3ccc(C)c(C)c3)c2cc1OC,x,2,-1,-6,-1
Cc1ccc(-c2noc(-c3ccccc3NC(=O)C3CC(=O)N(c4ccc(C)cc4)C3)n2)cc1 (stereo unspecified),x,0,-3,-10,-2
CCN1CCN(Cc2ccc(OCc3ccccc3)cc2)CC1,u,38*,-13,-15,-6
O=C(Nc1ccc(S(=O)(=O)N2CCCCCC2)cc1)c1ccco1,u,2,-5,-2,2
Cc1cccc(C(=O)N2CCc3cc(CNC(=O)c4ccc(Br)o4)ccc32)c1,x,1,-4,-2,0
Oc1ccc(-c2cc(-c3ccc(O)cc3)nc(-c3ccccc3)n2)cc1,3,6,-40*,-1,-5
CCCN1CCN(C(=O)c2noc3c2COc2ccc(C)cc2-3)CC1,-64*,15,-27,0,-3
Cc1cccn2c(=O)nc(SCC(=O)c3ccccc3)nc12,14,-2,-57*,4,-5
CCN1CCc2c(sc(NC(=O)c3ccc(S(=O)(=O)N4CCCC4)cc3)c2C(=O)NC)C1,-12,1,-19,1,-3
CCN1CCN(c2ccc(S(=O)(=O)N3CCCCC3)cc2NC(=O)c2ccc(C)o2)CC1,-8,0,-48*,-1,2
SMILES,DRD3 antagonist,D1 ag,D1 antagonist,D3 ag,D1 potentiator
COc1ccccc1CNC(=O)c1c2c(nc3ccccc13)C(=O)N(C1CCCCC1)C2,x,4,20,-2,-1
COc1ccc(-c2nc(S(=O)(=O)c3ccccc3)c(NCCCN3CCOCC3)o2)cc1,-57*,x,x,-5,x
CCC(C(=O)NCCc1c[nH]c2cc(OC)ccc12)c1ccccc1 (stereo unspecified),-25,2,-80*,5,-2
CCOc1cccc(NC(=O)c2sc3nc(-c4ccc(F)cc4)ccc3c2N)c1,x,6,0,-2,-7
CC(=O)OCCCNc1cc(Sc2nc3ccccc3s2)c2nonc2c1[N+](=O)[O-],-78*,0,12,-17,-3
Cc1nnc(N2CCN(c3ccccc3F)CC2)c2c1nnn2Cc1ccccc1Cl,x,2,-10,1,-3
Cc1cc(C)cc(NC(=O)C2CCC(CNS(=O)(=O)c3ccc4c(c3)C(C)(C)C(=O)N4C)CC2)c1 (stereo unspecified),x,6,8,0,-3
CCC(C)c1ccc(NC(=S)Nc2ccc(OC)cc2C)cc1 (stereo unspecified),-133*,9,1,23,-12
Cc1nccn1CC(O)COc1ccc([N+](=O)[O-])cc1 (stereo unspecified),-4,3,-7,4,2
OC(CSc1ccc(F)cc1)CN1CCN(c2ccccc2)CC1 (stereo unspecified),-72*,3,-24,14,-5
CCOC(=O)c1cnc(Nc2nc3ccccc3o2)nc1CN1CCN(C)CC1,0,0,-56*,-2,-1
COc1cccc(NC(=O)C2CCN(S(=O)(=O)c3c(C)noc3/C=C/c3cccs3)CC2)c1,x,5,11,8,0
O=c1[nH]cnc2c([N+](=O)[O-])cccc12,-80*,2,1,-11,-2
CCn1c(C(=O)OC)cc2c1ccn2-c1ccc(F)cc1,-77*,0,26,4,-1
COc1cccc(Cn2c(N)c(C#N)c3nc4ccccc4nc32)c1OC,-20,7,-43*,-3,-2
Cc1cc(C)c(Cn2c3ccccc3c3cnn(CC(=O)NCCCc4ccccc4)c(=O)c32)c(C)c1,x,3,-25,-9,-4
Oc1oc(-c2ccccc2)nc1C=Nc1ccccc1,-16,1,7,-8,2
O=C(c1ccc2c(c1)OCCO2)N(Cc1cccnc1)c1nc2c(F)cccc2s1,x,8,-6,-6,-5
Cc1ccc(Sc2ccc(CO)cc2[N+](=O)[O-])cc1,u,2,-27,-8,-6
CC(C)N1C(=O)S/C(=C/c2ccc(Sc3nc4ccccc4[nH]3)o2)C1=O,7,9,-14,8,-2
Cc1ccc(N(CC(=O)N2CCN(c3cccc(C)c3C)CC2)S(=O)(=O)c2c(C)nn(C)c2C)cc1,x,3,-43*,-2,0
c1ccc(-c2cnn3c(-c4ccccc4)c(-c4ccccc4)nc3n2)cc1,6,475*,-48*,4,-13
